Test results from PubChem BioAssay AID651789 (National Center for Advancing Translational Sciences (NCATS), 2012).
Results filed as inconclusive are left out. Activity calls are given as the source filed them. Calls follow the shape of the dose curve; as a rule, active = well fitted inhibition curve with a large enough effect; inconclusive = small, poorly fitted or top-dose-only effect; inactive = no such curve, though single readings can be large or run the other way.

Experiment: Acumen qHTS Assay for Inhibitors of the mTORC1 Signaling Pathway in WT MEF Cells: Hit Validation; also: nearly all actives have a fitted effect of over 60% in size
Conditions: Acumen imaging; series mostly up to 37.3 µM
In short: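 Read-out is immunofluorescent phospho-rpS6 (Ser235/236) normalised to PI-stained cell number, reported as % active cells using a 7.5 nM rapamycin threshold. Cells: WT or Tsc2-/-, p53-/- MEFs, compound-exposed 24 h at 37C; PI count also tracks viability.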
Potency is read from the fitted curve at half-maximal effect.

Potency, active:
C=CCNC1=C2C[C@@H](C)C[C@H](OC)[C@H](O)[C@@H](C)/C=C(\C)[C@H](OC(N)=O)[C@@H](OC)/C=C\C=C(/C)C(=O)NC(=CC1=O)C2=O 0.515 µM
Cc1ccc(CS(=O)(=O)c2ncc(Cl)c(C(=O)Nc3nnc(C(C)C)s3)n2)cc1 11.7 µM
CC1C(=O)N2CCCc3cc(S(=O)(=O)Nc4ccc(Br)cc4F)cc1c32 (stereo not given) 2.07 µM
FC(F)(F)c1cccc(Nc2c3c(nc4ccc(Cl)cc24)CCC3)c1 16.5 µM
COc1ccc(N(Cc2ccccc2)C(=O)c2nc(S(C)(=O)=O)ncc2Cl)cc1 2.07 µM
CN(C)c1ccc(NC(=O)Cn2cc(S(=O)(=O)Cc3ccccc3Cl)c3ccccc32)cc1 13.1 µM
CC(C)c1nnc(NC(=O)c2nc(S(=O)(=O)Cc3ccccc3)ncc2Cl)s1 5.21 µM
CCOC(=O)c1c(NC(=O)c2nc(S(C)(=O)=O)ncc2Cl)sc(C(C)=O)c1C 2.07 µM

Potency, inactive:
C#CC(C)(CC)NC(=O)Cn1nnc(-c2ccc(OCc3c(F)cccc3Cl)cc2)n1 (stereo not given)
Cc1ccc(S(=O)(=O)c2nc(-c3ccco3)oc2SC(C)c2ccccc2)cc1 (stereo not given)
COc1cccc(C2CC(=O)Nc3cc4c(cc32)OCCO4)c1OC (stereo not given)
CCc1ccc(CN(Cc2ccco2)C(=O)c2cc(-c3ccc(C)c(F)c3)on2)cc1
COc1ccc(CCCc2nnc(SCC(=O)Nc3ccc(OC)cc3)o2)cc1
Cc1ccc(C(C)C)c(OCC(=O)Nc2cc(-c3nc4ccccc4[nH]3)ccc2C)c1
CCc1nn(CC(=O)NCc2ccccc2)c(=O)c2cccn12
CC(C)CCNC(=O)Nc1ccc2c(c1)N(C)C(=O)c1ccccc1S2
CC(C)(C)c1ccc(S(=O)(=O)N2CCC(c3ccncc3)CC2)cc1
Cc1ccc(CN(Cc2ccco2)C(=O)c2cccc(C)c2)cc1
Cc1ccccc1NC(=O)c1sc2nc3c(cc2c1N)CCCC3
CCC(Sc1nncn2c1cc1oc(C)cc12)C(=O)Nc1ccc(F)cc1 (stereo not given)
Cc1cccc(NC(=O)c2c(NC(=O)C(F)(F)F)sc3c2CCCCC3)c1
CCOC(=O)C(Cc1c[nH]c2ccccc12)NC(=O)COc1ccc(Cl)cc1 (stereo not given)
COc1cccc(/C=C(\C#N)c2nc3ccc(C)cc3[nH]2)c1
C=C(C)CSc1nc(-c2ccccc2)cc(-c2ccc(OC)cc2)c1C#N
Cn1nnnc1SCCCNCc1cccc(OCc2ccc(Cl)cc2)c1
CCOc1ccccc1NC(=O)CSc1cc(=O)n(CC)c2ccccc12
Cc1ccc(-c2nnc(Nc3ccc(O)cc3)c3ccccc23)cc1S(=O)(=O)N1CCCCC1
COc1ccc(Cn2c(C(=O)O)c(CNCc3ccccc3F)c3ccc(OC)cc32)cc1
CCOc1cc(C2CC(=O)Nc3cc4c(cc32)OCCO4)ccc1O (stereo not given)
COc1ccc2cc(CNc3ccccc3)c(=O)n(CC(=O)Nc3ccc(C)cc3C)c2c1
COc1ccc(C)cc1NC(=O)CCNS(=O)(=O)c1cccc2nonc12
CC(C)(C)C1CCc2c(sc(NC(=O)C3c4ccccc4Oc4ccccc43)c2C(N)=O)C1 (stereo not given)
CCOC(=O)c1ccc(N2C(=O)c3n[nH]c(-c4ccco4)c3C2c2ccc(OCC)cc2)cc1 (stereo not given)
Cc1oc(-c2ccccc2F)nc1Cn1c(SCc2cccc(Cl)c2)nc2ccncc21
Cc1ccc(NC(=O)CSc2ccc(-c3ccccn3)nn2)cc1F
COc1ccc(NC(=O)CSc2nc3ccccc3n2Cc2cccc(OC)c2)cc1
Cc1nn(CC(=O)NCc2ccccc2Cl)c(=O)c2cccn12
CCn1c(CC2C(=O)N(C)c3ccc(Br)cc32)nc2ccccc2c1=O (stereo not given)
CCOC(=O)c1ccc2ncc(C(=O)OCC)c(NCCc3ccc(OC)c(OC)c3)c2c1
CCOc1ccccc1NC(=O)Cn1c(=O)n(CCC(=O)NCc2ccc3c(c2)OCO3)c(=O)c2ccccc21
